In the library only some 1.6% were active in any assay of this set; here they are far more common.
KCNQ2 block: blocks the rat KCNQ2 potassium channel | CHO-K1 KCNQ2, FluxOR thallium flux, 20 min; active compounds read low | O88943 | actives 1.1% (n = 310,000) | AID 2156 | B-score at 10 µM;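 active means fluorescence ratio B-score at most minus 3 library SDs, with starting brightness B-score within 2 library SDs, cut at about -5.5 in these data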
KCNQ2 enhance: potentiators of rat KCNQ2 potassium channel; O88943; CHO-K1 KCNQ2, FluxOR thallium flux fluorescence; active compounds read high; B-score at 10 µM; actives 0.54% (n = 310,000);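 active means fluorescence ratio B-score at least 3 SD of library B-scores, with initial fluorescence B-score within 3 of them, cut at about 5.3 in these data; same plate scores as AID 2156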;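 further: B-score of peak minus minimum over baseline fluorescence ratio after K+ and Tl+ stimulus; positive B-score means potentiation of KCNQ2 with more thallium influx and brighter signal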
Kir21 conf inh: confirmation of mouse Kir2.1 potassium channel inhibitors | shares compounds with KCNQ2 enhance | Kir2.1-expressing cells, FluxOR thallium flux fluorescence; active compounds read low | Tl flux remaining, % of negative control (active compounds read low), % at 10 µM | actives 41% (n = 2,300);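 active means Primary-screen hit whose thallium flux fell at least 3 control SD below untreated wells in both duplicates, with normal baseline fluorescence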;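 further: 0% = blank wells without stimulus and 100% = stimulated no-compound controls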
HEK293 ctr: parental HEK293 activity in Kir2.1 inhibitor counter-screen; parental HEK293 cells, FluxOR thallium flux fluorescence; 0% = unstimulated blank wells; FluxOR signal as % of negative control (100 = no effect), % at 10 µM; actives 19% (n = 2,300); shares compounds with KCNQ2 enhance; AID 2105;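 active means dye signal at least 3 control SD above or below untreated wells in both duplicates, raw fluorescence within 3, either direction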;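 further: percent is based on the flux ratio of peak minus minimum fluorescence over baseline F0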
CHO-K1 ctr: parental CHO-K1 activity in KCNQ2 potentiator counter-screen. actives 43% (n = 1,200). parental CHO-K1 cells, FluxOR thallium flux fluorescence; zero = vehicle mean+3SD, 100% = vehicle-minus-blank window. shares compounds with KCNQ2 enhance. AID 2282. activity increase over 3SD of controls, % at 10 µM;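 active means signal rise of at least 3 SD above the untreated control mean, in both duplicate wells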;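 further: counter screen of KCNQ2 potentiator hits so any rise reflects channel-independent effects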
KCNQ1 sel pot: tests whether KCNQ2 potentiators also act on human KCNQ1. activation over 3SD threshold, % at 10 µM. CHO KCNQ1 stable, FluxOR thallium flux fluorescence; beyond 3SD, as % of vehicle-control signal. actives 28% (n = 1,200). AID 2283. shares compounds with KCNQ2 enhance;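 active means fluorescence ratio rise of at least 3 SD of vehicle wells above their mean, in both replicate wells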;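 further: 0% = vehicle mean plus 3 SD and 100% = vehicle minus unstimulated blank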
Target sequence (P51787 whole entry, looked up): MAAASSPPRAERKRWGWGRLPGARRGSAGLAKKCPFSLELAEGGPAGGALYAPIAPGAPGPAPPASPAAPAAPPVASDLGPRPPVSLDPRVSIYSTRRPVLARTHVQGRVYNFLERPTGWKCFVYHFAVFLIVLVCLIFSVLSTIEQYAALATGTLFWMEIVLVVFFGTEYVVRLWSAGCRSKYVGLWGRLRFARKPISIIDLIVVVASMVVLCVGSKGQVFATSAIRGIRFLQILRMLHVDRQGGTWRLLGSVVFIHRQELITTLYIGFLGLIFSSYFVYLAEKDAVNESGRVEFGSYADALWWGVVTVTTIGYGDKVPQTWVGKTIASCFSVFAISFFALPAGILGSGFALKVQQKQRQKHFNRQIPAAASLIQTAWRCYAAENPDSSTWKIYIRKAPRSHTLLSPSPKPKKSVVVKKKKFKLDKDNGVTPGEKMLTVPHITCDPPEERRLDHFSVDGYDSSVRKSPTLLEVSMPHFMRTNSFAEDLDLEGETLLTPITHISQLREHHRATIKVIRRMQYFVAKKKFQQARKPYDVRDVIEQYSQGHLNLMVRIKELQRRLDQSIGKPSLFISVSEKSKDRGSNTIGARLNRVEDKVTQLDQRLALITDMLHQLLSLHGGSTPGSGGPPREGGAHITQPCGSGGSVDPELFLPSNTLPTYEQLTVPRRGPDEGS
KCNQ2 pot confirm: rat KCNQ2 channel potentiator confirmation; potentiation, less the hit threshold, % at 10 µM; shares compounds with KCNQ2 enhance; AID 2287; actives 68% (n = 1,200); CHO-KCNQ2 cells, FluxOR thallium flux fluorescence;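 active means fluorescence ratio rising 3 SD or more over the vehicle control mean in both replicates, plus primary screen hit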;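 further: peak minus minimum thallium fluorescence divided by baseline after K/Tl stimulus; 0% = vehicle mean plus 3 SD and 100% = vehicle minus unstimulated blank difference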
Kir2-1 sel: tests whether KCNQ2 potentiators also affect mouse Kir2.1 | HEK293 Kir2.1, FluxOR thallium flux fluorescence | activity over 3SD threshold, % at 10 µM | actives 2% (n = 1,200) | shares compounds with KCNQ2 enhance | AID 2345;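 active means fluorescence ratio rise of at least 3 SD above the vehicle-control mean, seen in both replicates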;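 further: 0% = vehicle mean plus 3 SD and 100% = vehicle minus no-stimulus blank window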
KCNQ2 W236L pot: rat KCNQ2 W236L mutant potentiation by KCNQ2 potentiators. CHO KCNQ2-W236L, automated patch clamp current. AID 2558. current increase over 3SD of negative controls (%), active compounds read high, % at 25 µM. actives 10% (n = 940). shares compounds with KCNQ2 enhance;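 active means current increase at least 3 SD of the untreated controls above them in both duplicate recordings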
Starred values were filed as active, the others as inactive; ! = a repeat was not active.

How did CNc1nc(C)cc(C)c1S(=O)(=O)c1ccc(C)cc1 do in these assays?
KCNQ2 block: inactive; Kir21 conf inh: inactive; HEK293 ctr: inactive

Results for O=C(Nc1ccc2c(c1)OCCO2)C1CCN(S(=O)(=O)c2ccc(Br)s2)CC1 ?
KCNQ2 block: inactive; KCNQ2 enhance: 1.04

How did Clc1ccc(CSc2nncn2-c2ccccn2)cc1 do in these assays?
KCNQ2 block: inactive; KCNQ2 enhance: 0.68

How did CCc1ccc(CNC(=O)C2CCN(S(=O)(=O)N3CCC(C)CC3)CC2)cc1 do in these assays?
KCNQ2 block: inactive; KCNQ2 enhance: 6.89*; Kir21 conf inh: inactive; HEK293 ctr: inactive; CHO-K1 ctr: -13.7; KCNQ1 sel pot: -6.7; KCNQ2 pot confirm: -7.5; Kir2-1 sel: -27.8

How did COc1cccc(NC(=O)CSc2ncnc3c2cnn3Cc2ccccc2)c1 do in these assays?
KCNQ2 block: inactive

How did COc1ccc(CC(=O)NCCc2ccc(OC)c(OC)c2)cc1 do in these assays?
KCNQ2 block: inactive

What do the screens show for `O=C(Nc1sc2c(c1C(=O)O)CCCC2)c1ccc(Cl)cc1`?
KCNQ2 block: inactive; KCNQ2 enhance: 7.88*; Kir21 conf inh: inactive; HEK293 ctr: inactive; CHO-K1 ctr: -10.1; KCNQ1 sel pot: -21.2; KCNQ2 pot confirm: -5.1; Kir2-1 sel: -29.9

How did COc1ccc(C(O)(CCC(C)C)C(CN2CCOCC2)c2ccc(Cl)cc2)cc1 (configuration not stated) do in these assays?
KCNQ2 block: inactive; KCNQ2 enhance: 6.44*; Kir21 conf inh: inactive; HEK293 ctr: inactive; CHO-K1 ctr: -24.1; KCNQ1 sel pot: 46.0*; KCNQ2 pot confirm: -4.1; Kir2-1 sel: -30.1

How did COc1ccc(CCN2CCC(Nc3nc4ccccc4n3Cc3ccc(F)cc3)CC2)cc1 do in these assays?
KCNQ2 block: inactive; Kir21 conf inh: inactive; HEK293 ctr: inactive

How did O=C(NC(=S)Nc1ccc(C(F)(F)F)cc1)c1csnn1 do in these assays?
KCNQ2 block: inactive; KCNQ2 enhance: 21.2*; Kir21 conf inh: inactive; HEK293 ctr: 398.0%*; CHO-K1 ctr: 2.2*; KCNQ1 sel pot: -25.8; KCNQ2 pot confirm: 69.4*; Kir2-1 sel: -22.6; KCNQ2 W236L pot: inactive

What do the screens show for `Cc1ccc(S(=O)(=O)N2CCOCC2)cc1NC(=O)COC(=O)CNC(=O)c1ccccc1`?
KCNQ2 block: inactive

How did CCCCCCOC(=O)C1=C(C)NC(=O)NC1c1ccc2c(c1)OCO2 (configuration not stated) do in these assays?
KCNQ2 block: inactive

What do the screens show for `COc1cccc(C(=O)NCc2ccc(N3CCN(C(=O)OC(C)(C)C)CC3)cc2)c1`?
KCNQ2 block: inactive

How did COc1ccc(S(=O)(=O)N2CCN(Cc3ccc(Cl)cc3)CC2)cc1 do in these assays?
KCNQ2 block: inactive

Results for Cc1ccc2[nH]cc(S(=O)(=O)c3ccc(C(C)C)cc3)c(=O)c2c1 ?
KCNQ2 block: inactive

How did Cc1sc2nc[nH]c(=S)c2c1-c1ccccc1 do in these assays?
KCNQ2 block: inactive; KCNQ2 enhance: 11.7*; Kir21 conf inh: inactive; HEK293 ctr: inactive; CHO-K1 ctr: -12.0; KCNQ1 sel pot: 13.3*; KCNQ2 pot confirm: 39.7*; Kir2-1 sel: -23.7; KCNQ2 W236L pot: inactive

What do the screens show for `O=C1NC(c2ccccc2)=C(c2nc3ccccc3s2)C(c2ccccc2)N1` (configuration not stated)?
KCNQ2 block: inactive; KCNQ2 enhance: 5.91*; Kir21 conf inh: inactive; HEK293 ctr: inactive; CHO-K1 ctr: 17.7*; KCNQ1 sel pot: -18.1; KCNQ2 pot confirm: 8.2*; Kir2-1 sel: -18.6; KCNQ2 W236L pot: inactive

What do the screens show for `COc1ccc2c(c1)sc1nc(=O)ccn12`?
KCNQ2 block: inactive; KCNQ2 enhance: 1.55

What do the screens show for `COc1ccc(NC(=O)Cn2nc(C(=O)O)c3ccccc3c2=O)cc1OC`?
KCNQ2 block: inactive; KCNQ2 enhance: 2.01

What do the screens show for `C[C@H](CO)NC(=O)[C@H](C)[C@H]1C[C@]1(C)[C@H](NC(=O)OCc1ccccc1)c1ccccc1`?
KCNQ2 block: inactive; KCNQ2 enhance: 0.67

What do the screens show for `COc1ccc(Cl)cc1C(=O)Nc1ccccc1N1CCN(C)CC1`?
KCNQ2 block: inactive

Results for CSc1ccc2c(c1)C(N1CCN(C)CC1)Cc1ccccc1S2 (configuration not stated) ?
KCNQ2 block: -6.79*!; KCNQ2 enhance: -6.79; Kir21 conf inh: 39.5%*; HEK293 ctr: inactive

What do the screens show for `C=CCOc1c(Br)cc(CNc2ccc(NC(=O)CCC)cc2)cc1OCC`?
KCNQ2 block: inactive; KCNQ2 enhance: 18*; Kir21 conf inh: inactive; HEK293 ctr: inactive; CHO-K1 ctr: -12.8; KCNQ1 sel pot: 80.4*; KCNQ2 pot confirm: 31.7*; Kir2-1 sel: -32.7; KCNQ2 W236L pot: inactive

How did CCc1ccc(C(C)NC(=O)C2CCCC2)cc1 (configuration not stated) do in these assays?
KCNQ2 block: inactive; KCNQ2 enhance: 11.7*; Kir21 conf inh: inactive; HEK293 ctr: inactive; CHO-K1 ctr: 9.3*; KCNQ1 sel pot: -12.4; KCNQ2 pot confirm: 18.1*; Kir2-1 sel: -16.4; KCNQ2 W236L pot: inactive

Results for COc1ccc(CNn2c(-c3cccc(C)c3)nc3ccccc3c2=O)cc1OC ?
KCNQ2 block: inactive

Results for O=c1[nH]cc(I)cc1I ?
KCNQ2 block: inactive; KCNQ2 enhance: 7.43*; Kir21 conf inh: inactive; HEK293 ctr: inactive; CHO-K1 ctr: 133.0*; KCNQ1 sel pot: 31.5*; KCNQ2 pot confirm: -20.4; Kir2-1 sel: -36.2

How did Cc1onc(C(=O)N2CCOCC2)c1[N+](=O)[O-] do in these assays?
KCNQ2 block: inactive

Results for COc1ccc(C2CC(c3cccs3)=NN2S(C)(=O)=O)cc1 (configuration not stated) ?
KCNQ2 block: inactive; KCNQ2 enhance: 0.71

What do the screens show for `Cc1nnnn1/C(=C\c1ccccc1)C(=O)OCC(=O)NC(C)(C)C`?
KCNQ2 block: inactive

What do the screens show for `C=CCN1CCN(c2ccncc2S(=O)(=O)N2CCCCC2)CC1`?
KCNQ2 block: inactive

What do the screens show for `Cc1cc(C)nc(/N=C(\N)Nc2ccc(C(C)C)cc2)n1`?
KCNQ2 block: inactive; KCNQ2 enhance: 5.52*; Kir21 conf inh: inactive; HEK293 ctr: inactive; CHO-K1 ctr: 99.5*; KCNQ1 sel pot: -15.3; KCNQ2 pot confirm: -16.6; Kir2-1 sel: -41.7

Bioassay records (PubChem BioAssay)
